We go through 68 compounds from PubChem BioAssay AID589 (National Center for Advancing Translational Sciences (NCATS), 2007).

Out of some 59,000 compounds screened, about 6,200 (11%) were called active. About 9% were inconclusive and are not listed. Cut-off read from the data, not from the text of the source: active = max dye-equivalent concentration above about 10 nM; inconclusive = mostly about 1.1 nM to 9.6 nM; inactive = weaker than that. For the sample, actives were picked, then their nearest neighbours and some compounds at random.

This test in a line: qHTS Assay for Spectroscopic Profiling in 4-MU Spectral Region. The note with it: compound autofluorescence, 340/450 nm, 4-MU equivalents; hits give high values. A digest of the protocol: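 Intrinsic fluorescence at 340/450 nm (ex/em) was read after 15 min at room temperature in pH 8.0, 100 mM Tris. Each compound concentration expressed as 4-MU-equivalent concentration from a six-point 4-MU standard series on each plate.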
Background: In qHTS, concentration-response curves come from the screen itself.
As to `CC(=O)N(Cc1cccs1)C1CCOC(C)(C)C1` (stereo not drawn), the max dye-equivalent concentration entry is “inactive”.
As for `Cc1cc(N2CCCC2)n2nc(C)c(-c3ccccc3)c2n1`, the max dye-equivalent concentration is 660 nM (active).
In the case of `Cc1ccc(N(C(=O)CC2NC(=O)NC2=O)C2(C(=O)NC3CCCC3)CCCCC2)cc1` (stereo not drawn), the max dye-equivalent concentration result is “inactive”.
Regarding `Cc1cc(C)nc(SCc2nnc(SCC(=O)OC3CCCCC3)o2)n1`, the max dye-equivalent concentration result is “inactive”.
Turning to `Cc1cc(C)cc(NC(=O)C2CCN(c3nc(C)cc(C)n3)CC2)c1`, the max dye-equivalent concentration result was “inactive”.
For `COC(=O)c1cccc(NC(=O)CSc2nc(C)cc(=O)[nH]2)c1`, the max dye-equivalent concentration result is “inactive”.
`C=CCNC(=O)CCCC(=O)NCC=C`: the max dye-equivalent concentration entry is “inactive”.
The value for `Cc1nc(Nc2ccc3c(c2)OCCO3)c2nnn(Cc3ccccc3Cl)c2n1` was 640 nM (active); that for `Cc1cc(C(=O)OCC(=O)NCc2ccco2)c(C)n1-c1ccccc1` was “inactive”.
Take `O=C(CN1C(=O)CCS(=O)(=O)c2ccccc21)NCc1ccc(F)cc1`: the max dye-equivalent concentration entry is “inactive”.
To `CCN(CC)Cc1c(C(=O)OC)nnn1-c1nonc1N` belongs “inactive”; to `Cn1c(SCC(=O)OC2CCCCC2)nnc1-c1ccc(S(=O)(=O)N2CCCC2)cc1`, “inactive”.
The value for `CN(CC(=O)NC1CCCCC1)S(=O)(=O)c1ccc(Br)s1` was “inactive”; that for `CCOc1ccc(-c2nnc3ccc(SC)nn23)cc1` was 12 nM (active).
Consider `COc1cccc2cc(C(=O)N(C)C)c(=O)oc12`, for which the max dye-equivalent concentration result was “inactive”.
For the compound `CCOC(=O)C1CCN(C(=O)C2CCN(S(=O)(=O)N3CCCC3)CC2)CC1`, the max dye-equivalent concentration entry was “inactive”.
Turning to `CS(=O)(=O)N(Cc1nc2sc3c(c2c(=O)[nH]1)CCCC3)C1CCCCC1`, the max dye-equivalent concentration is 34 nM (active).
For the compound `Fc1ccc2nc(-c3ccccc3)nc(SCc3nnc(-c4ccccc4)o3)c2c1`, the max dye-equivalent concentration was 29 nM (active).
As for `Cc1cccn2c(=O)c3cc(C(=O)N4COCC4(C)C)n(C)c3nc12`, the max dye-equivalent concentration was 970 nM (active).
As to `Cc1ccn2cc(-c3nonc3C)cc2c1`, the max dye-equivalent concentration entry was “inactive”.
In the case of `CC(C)(C)c1cc(C(=O)NCc2cccnc2)ccn1`, the max dye-equivalent concentration entry was “inactive”.
Consider `Cc1cc(C(F)(F)F)c(C#N)c(SCC(=O)NC2CC2)n1`, for which the max dye-equivalent concentration result is “inactive”.
For `CCCC(=O)Nc1c(O)c2ccccc2[nH]c1=O`, the max dye-equivalent concentration entry is “inactive”.
On to `CCC(c1nnnn1C1CCCC1)N(Cc1cccs1)Cc1cc2cccc(C)c2[nH]c1=O` (stereo not drawn), for which the max dye-equivalent concentration result is “inactive”.
Regarding `COC(=O)Cc1cc(=O)n(-c2nc3ccccc3s2)[nH]1`, the max dye-equivalent concentration result is “inactive”.
As to `O=C(Nc1ccn(Cc2ccc(F)cc2)n1)c1ccncc1`, the max dye-equivalent concentration result was “inactive”.
To `CCOc1ccc2nc(N3CCCN(C(=O)Nc4ccccc4C)CC3)c(C#N)cc2c1` belongs 16 nM (active).
As to `CCS(=O)(=O)n1nc(-c2ccc(OC)cc2)nc1SC`, the max dye-equivalent concentration entry is “inactive”.
For the compound `COc1ccc(N2C(=O)c3cccc4cccc(c34)C2=O)nn1`, the max dye-equivalent concentration is 160 nM (active).
To `CC(Sc1nncn1C)C(=O)Nc1ccccc1-c1ccccc1` (stereo not drawn) belongs “inactive”; to `CCOC(=O)c1ccc(N2C(=O)CC(Sc3nc(O)c(CC)c(=O)[nH]3)C2=O)cc1` (stereo not drawn), “inactive”; to `CC(=O)N1CCN(CCN=CC2=C(O)CC(C)(C)CC2=O)CC1`, “inactive”.
With `COc1ccccc1-c1cc(C(=O)NCCCn2ccnc2)no1`, the max dye-equivalent concentration result was “inactive”.
`CCc1c(C)nc2ncnn2c1N1CCC(C(=O)NCc2ccc3c(c2)OCO3)CC1`: the max dye-equivalent concentration result is “inactive”.
Take `CC(=NCC1CCCO1)c1c(O)[nH]c(=O)[nH]c1=O` (stereo not drawn): the max dye-equivalent concentration entry is “inactive”.
Consider `CC1=C(C(=O)Nc2ccccc2)C(c2cccs2)C(C#N)=C(SCC#N)N1` (stereo not drawn), for which the max dye-equivalent concentration entry is “inactive”.
Turning to `CCCCNc1nc2ccccc2nc1NS(=O)(=O)c1cccs1`, the max dye-equivalent concentration is 45 nM (active).
The value for `CC(=O)Nc1nonc1-c1nc2ccccc2n1Cc1ccccn1` was “inactive”; that for `CCOc1cc(S(=O)(=O)NCc2ccc3c(c2)OCO3)ccc1F` was “inactive”; that for `CCCn1c(SCC(=O)N2CCc3ccccc32)nnc1-c1ccncc1` was “inactive”.
With `COc1ccc(C(CC(=O)O)NC(=O)Cc2ccccc2)cc1` (stereo not drawn), the max dye-equivalent concentration result was “inactive”.
To `Cn1c(=O)c2c(ncn2CC(=O)N2CCN(c3ccccc3)CC2)n(C)c1=O` belongs “inactive”; to `O=C(N1CCOCC1)N1CCOCC1`, “inactive”; to `CCn1nc(NC(=O)c2ccco2)c2cc3ccc(C)cc3nc21`, 64 nM (active).
The value for `O=c1c2cc3c(=O)n(CC4CCCO4)c(=O)c3cc2c(=O)n1CC1CCCO1` (stereo not drawn) was “inactive”.
For `Cc1ccccc1NC(=O)NCc1ccco1`, the max dye-equivalent concentration entry is “inactive”.
For `Cc1ccccc1C(OCC(O)CN1CCCCC1CCO)c1ccccc1` (stereo not drawn), the max dye-equivalent concentration entry was “inactive”.
As to `O=C(CSc1nnc(-c2ccco2)n1Cc1ccccc1)NC(=O)NCc1ccco1`, the max dye-equivalent concentration entry is “inactive”.
Take `O=C(O)C1CCN(c2ncnc3ccc(-c4ccccc4C(F)(F)F)cc23)CC1`: the max dye-equivalent concentration result is “inactive”.
Turning to `CCN(CC(=O)NCc1cccs1)c1nnnn1-c1ccccc1`, the max dye-equivalent concentration result is “inactive”.
For the compound `N=C(CC(=O)Nc1ccccn1)c1ccccc1`, the max dye-equivalent concentration entry was “inactive”.
Regarding `O=C(Nc1c[nH]c(=O)[nH]c1=O)Oc1ccccc1`, the max dye-equivalent concentration result is “inactive”.
In the case of `CCOC(=O)c1cc(NC(=O)c2cccnc2)cc(C(=O)OCC)c1`, the max dye-equivalent concentration entry is “inactive”.
Turning to `COc1ccc(NS(=O)(=O)c2ccc(NC(=O)C(C)(C(F)(F)F)C(F)(F)F)cc2)nn1`, the max dye-equivalent concentration was 20 nM (active).
On to `COc1ccc(N2CCN(C(c3cc4ccc(C)cc4[nH]c3=O)c3nnnn3C3CCCC3)CC2)cc1` (stereo not drawn), for which the max dye-equivalent concentration entry was “inactive”.
In the case of `COc1ccc(CNc2ncncc2-c2ccccc2OC)c(OC)c1`, the max dye-equivalent concentration result is “inactive”.
As to `Cc1ccccc1Nc1nnc(C)c(=O)[nH]1`, the max dye-equivalent concentration entry is “inactive”.
`CN(C(=O)COc1nnc(-c2cccs2)c(-c2cccs2)n1)c1ccccc1`: the max dye-equivalent concentration entry was “inactive”.
To `CCOc1nc(-c2ccc(OC)cc2)ccc1-c1noc(-c2cc(OC)c(OC)c(OC)c2)n1` belongs 57 nM (active); to `C=CCn1c(COc2ccccc2C)nnc1SCC(=O)O`, “inactive”; to `Cc1ccc(-c2c3c(=O)n(C)c(=O)n(C)c3cn2-c2ccccc2O)cc1`, “inactive”.
In the case of `COc1ccc(N(CC(=O)NC(C)(C)C)C(=O)c2ccco2)cc1`, the max dye-equivalent concentration entry was “inactive”.
Regarding `Cc1ccc(S(=O)(=O)N2CCCC2C(=O)NCc2ccco2)cc1` (stereo not drawn), the max dye-equivalent concentration entry was “inactive”.
`CCC(c1nnnn1Cc1ccccc1)N(Cc1cc2cc(OC)ccc2[nH]c1=O)CC1CCCO1` (stereo not drawn): the max dye-equivalent concentration is 32 nM (active).
To `Cc1cc(C)nc(-n2nc(C)cc2NC(=O)c2ccc(Br)o2)n1` belongs “inactive”; to `COc1ccccc1C(=O)n1nc(-c2ccccc2)nc1N`, “inactive”; to `O=C(C1CCN(S(=O)(=O)c2cccs2)CC1)N1CCCCCC1`, “inactive”.
As to `Cc1noc(C)c1-c1cc(NCc2cccnc2)ncn1`, the max dye-equivalent concentration result was “inactive”.
